Assay results taken from paper PMC7862700, “An all-to-all approach to the identification of sequence-specific readers for epigenetic DNA modifications on cytosine”.

Key:
Experiment in all cases: DAPPL (digital affinity profiling via proximity ligation, sequencing); 10 mM Tris-HCl pH 7.5, 50 mM NaCl, 1 mM DTT, 4% glycerol, room temperature, 30 min; GST-TFs on glutathione beads, 16-mer random dsDNA library, 0.1% formaldehyde crosslink after washing; high values mean tight binding
FLI1 = biological target: T1, FLI1 (Homo sapiens, UniProt Q01543 1-452); details: protein: recombinant; tags: N-terminal GST; dsDNA, one strand shown
T1 sequence: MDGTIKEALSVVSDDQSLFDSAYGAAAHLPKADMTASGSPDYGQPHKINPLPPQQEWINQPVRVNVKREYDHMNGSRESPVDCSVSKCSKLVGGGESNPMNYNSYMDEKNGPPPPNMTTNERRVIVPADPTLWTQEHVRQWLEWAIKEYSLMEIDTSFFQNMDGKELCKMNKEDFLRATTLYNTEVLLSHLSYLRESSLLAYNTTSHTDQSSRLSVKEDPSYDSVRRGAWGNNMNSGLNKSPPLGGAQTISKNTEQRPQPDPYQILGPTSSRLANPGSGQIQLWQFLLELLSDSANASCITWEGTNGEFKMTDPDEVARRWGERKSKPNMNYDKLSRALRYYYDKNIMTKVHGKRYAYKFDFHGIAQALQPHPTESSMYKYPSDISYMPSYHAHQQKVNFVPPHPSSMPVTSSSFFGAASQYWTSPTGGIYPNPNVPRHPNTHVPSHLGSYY
Summary of the method: (§1)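 Binding signal is defined as a hexamer's read frequency for one factor over its frequency for the tag-only sample. To obtain reads, GST-fused human transcription factors were expressed in yeast, captured on glutathione beads, barcoded with DNA and pooled with that sample. Pools met 200 nmole of a 16-mer random double-stranded DNA library in Tris/NaCl/DTT/glycerol buffer for 30 min at room temperature before washing, 0.1% formaldehyde crosslinking, proximity ligation (BsaI/T4 ligase, 1 h, 37 °C), PCR and Illumina NextSeq500 sequencing.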

ELK1 = biological target: T2, ELK1 (Homo sapiens, UniProt P19419 1-428); details: protein: recombinant; tags: N-terminal GST; dsDNA, one strand shown
T2 sequence: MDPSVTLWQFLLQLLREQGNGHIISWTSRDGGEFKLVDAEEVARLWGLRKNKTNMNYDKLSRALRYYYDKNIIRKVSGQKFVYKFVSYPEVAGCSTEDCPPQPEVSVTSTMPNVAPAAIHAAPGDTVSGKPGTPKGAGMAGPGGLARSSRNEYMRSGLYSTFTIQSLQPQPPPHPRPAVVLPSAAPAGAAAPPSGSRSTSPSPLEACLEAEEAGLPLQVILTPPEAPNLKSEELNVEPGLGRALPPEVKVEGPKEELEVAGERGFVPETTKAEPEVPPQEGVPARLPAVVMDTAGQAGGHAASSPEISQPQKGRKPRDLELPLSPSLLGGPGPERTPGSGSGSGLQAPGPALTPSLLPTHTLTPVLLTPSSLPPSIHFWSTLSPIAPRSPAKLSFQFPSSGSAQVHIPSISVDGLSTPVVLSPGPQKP
Summary of the method: as §1

GABPA = biological target: T3, GABPA (Homo sapiens, UniProt Q06546 1-454); details: protein: recombinant; tags: N-terminal GST; dsDNA, one strand shown
T3 sequence: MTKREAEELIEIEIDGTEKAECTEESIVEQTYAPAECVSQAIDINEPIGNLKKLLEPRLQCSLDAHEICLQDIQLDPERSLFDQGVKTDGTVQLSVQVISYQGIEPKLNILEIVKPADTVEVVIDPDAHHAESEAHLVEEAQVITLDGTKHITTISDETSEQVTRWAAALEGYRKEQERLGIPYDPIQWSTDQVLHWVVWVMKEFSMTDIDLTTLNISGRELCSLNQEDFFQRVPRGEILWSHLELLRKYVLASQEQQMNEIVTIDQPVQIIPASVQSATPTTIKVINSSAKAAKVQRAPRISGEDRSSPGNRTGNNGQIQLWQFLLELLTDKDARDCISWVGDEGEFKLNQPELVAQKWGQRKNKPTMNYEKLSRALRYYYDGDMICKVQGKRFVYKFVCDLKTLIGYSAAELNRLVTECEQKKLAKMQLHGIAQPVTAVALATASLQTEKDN
Summary of the method: as §1

ERG = biological target: T4, ERG (Homo sapiens, UniProt P11308 1-479); details: protein: recombinant; tags: N-terminal GST; dsDNA, one strand shown
T4 sequence: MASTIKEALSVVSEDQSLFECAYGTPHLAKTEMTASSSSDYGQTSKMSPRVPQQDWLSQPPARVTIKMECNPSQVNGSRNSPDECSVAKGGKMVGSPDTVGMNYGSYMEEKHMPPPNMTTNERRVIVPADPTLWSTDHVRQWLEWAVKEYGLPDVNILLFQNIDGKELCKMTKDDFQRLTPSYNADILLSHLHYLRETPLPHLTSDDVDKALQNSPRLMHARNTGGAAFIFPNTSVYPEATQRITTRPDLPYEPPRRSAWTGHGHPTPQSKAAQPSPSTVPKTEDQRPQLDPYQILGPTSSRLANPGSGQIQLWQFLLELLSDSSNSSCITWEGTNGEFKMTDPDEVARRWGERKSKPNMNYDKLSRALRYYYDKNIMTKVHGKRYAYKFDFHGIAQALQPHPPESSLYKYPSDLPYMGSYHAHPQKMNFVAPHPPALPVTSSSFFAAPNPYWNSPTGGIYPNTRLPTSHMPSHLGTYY
Summary of the method: as §1

ELF1 = ELF1 (Homo sapiens, UniProt P32519 1-619); details: protein: recombinant; tags: N-terminal GST; dsDNA, one strand shown
Summary of the method: as §1

EHF = biological target: T5, EHF (Homo sapiens, UniProt Q9NZC4 1-300); details: protein: recombinant; tags: N-terminal GST; dsDNA, one strand shown
T5 sequence: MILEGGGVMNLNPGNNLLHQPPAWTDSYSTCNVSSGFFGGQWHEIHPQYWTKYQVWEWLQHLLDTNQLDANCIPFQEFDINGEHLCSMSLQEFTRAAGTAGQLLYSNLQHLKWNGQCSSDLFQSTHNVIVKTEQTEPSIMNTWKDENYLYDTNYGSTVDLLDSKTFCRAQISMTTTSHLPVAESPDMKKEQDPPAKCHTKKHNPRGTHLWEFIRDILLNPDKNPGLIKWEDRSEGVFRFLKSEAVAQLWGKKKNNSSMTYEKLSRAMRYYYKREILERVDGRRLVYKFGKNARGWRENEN
Summary of the method: as §1

SPI1 = SPI1 (Homo sapiens, UniProt P17947 1-270); details: protein: recombinant; tags: N-terminal GST; dsDNA, one strand shown
Summary of the method: as §1

SPIB = SPIB (Homo sapiens, UniProt Q01892 1-262); details: protein: recombinant; tags: N-terminal GST; dsDNA, one strand shown
Summary of the method: as §1

ELK3 = biological target: T6, ELK3 (Homo sapiens, UniProt P41970 1-407); details: protein: recombinant; tags: N-terminal GST; dsDNA, one strand shown
T6 sequence: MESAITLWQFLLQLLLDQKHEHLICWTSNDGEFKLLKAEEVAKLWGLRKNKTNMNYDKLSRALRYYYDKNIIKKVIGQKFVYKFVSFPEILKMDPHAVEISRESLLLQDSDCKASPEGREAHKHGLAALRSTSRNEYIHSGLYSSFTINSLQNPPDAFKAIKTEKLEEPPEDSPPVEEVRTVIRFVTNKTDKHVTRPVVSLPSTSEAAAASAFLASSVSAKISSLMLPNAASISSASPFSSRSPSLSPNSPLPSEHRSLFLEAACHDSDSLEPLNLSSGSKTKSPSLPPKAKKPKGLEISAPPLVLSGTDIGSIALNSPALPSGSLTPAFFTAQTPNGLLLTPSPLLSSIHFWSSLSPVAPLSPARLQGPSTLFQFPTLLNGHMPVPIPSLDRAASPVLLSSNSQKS
Summary of the method: as §1

FEV = biological target: T7, FEV (Homo sapiens, UniProt Q99581 1-238); details: protein: recombinant; tags: N-terminal GST; dsDNA, one strand shown
T7 sequence: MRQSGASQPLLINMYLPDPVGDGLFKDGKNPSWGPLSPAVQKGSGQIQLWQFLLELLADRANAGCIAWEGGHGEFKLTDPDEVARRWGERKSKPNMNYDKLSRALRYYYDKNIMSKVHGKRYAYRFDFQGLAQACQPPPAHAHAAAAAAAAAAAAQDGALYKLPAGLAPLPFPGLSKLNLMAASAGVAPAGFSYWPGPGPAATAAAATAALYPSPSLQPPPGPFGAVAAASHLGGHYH
Summary of the method: as §1

ETV5 = ETV5 (Homo sapiens, UniProt P41161 1-510); details: protein: recombinant; tags: N-terminal GST; dsDNA, one strand shown
Summary of the method: as §1

HSF1 = HSF1 (Homo sapiens, UniProt Q00613 1-529); details: protein: recombinant; tags: N-terminal GST; chain copies: 3; dsDNA, one strand shown
Summary of the method: as §1

SPIC = biological target: T8, SPIC (Homo sapiens, UniProt Q8N5J4 1-248); details: protein: recombinant; tags: N-terminal GST; dsDNA, one strand shown
T8 sequence: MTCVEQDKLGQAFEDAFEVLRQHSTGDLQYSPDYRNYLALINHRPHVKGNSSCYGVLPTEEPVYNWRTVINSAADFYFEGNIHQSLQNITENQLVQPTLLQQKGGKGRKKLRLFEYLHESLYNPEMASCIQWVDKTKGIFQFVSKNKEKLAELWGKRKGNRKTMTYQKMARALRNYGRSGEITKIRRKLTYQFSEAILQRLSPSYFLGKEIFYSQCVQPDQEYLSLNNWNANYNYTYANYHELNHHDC
Summary of the method: as §1

ELF4 = ELF4 (Homo sapiens, UniProt Q99607 1-663); details: protein: recombinant; tags: N-terminal GST; dsDNA, one strand shown
Summary of the method: as §1

ELK4 = biological target: T9, ELK4 (Homo sapiens, UniProt P28324-2 1-405); details: protein: recombinant; tags: N-terminal GST; dsDNA, one strand shown
T9 sequence: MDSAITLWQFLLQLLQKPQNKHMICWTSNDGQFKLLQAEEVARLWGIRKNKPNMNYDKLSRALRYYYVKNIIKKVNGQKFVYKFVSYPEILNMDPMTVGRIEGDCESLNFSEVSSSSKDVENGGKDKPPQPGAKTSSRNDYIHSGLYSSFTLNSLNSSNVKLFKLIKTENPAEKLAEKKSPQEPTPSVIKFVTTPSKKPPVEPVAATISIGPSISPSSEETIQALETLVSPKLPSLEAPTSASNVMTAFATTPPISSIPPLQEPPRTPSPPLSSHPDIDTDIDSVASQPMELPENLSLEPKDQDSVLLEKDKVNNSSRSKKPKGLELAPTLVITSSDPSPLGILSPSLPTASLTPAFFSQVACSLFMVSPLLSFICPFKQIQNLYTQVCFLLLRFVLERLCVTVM
Summary of the method: as §1

ELF3 = biological target: T10, ELF3 (Homo sapiens, UniProt P78545 1-371); details: protein: recombinant; tags: N-terminal GST; dsDNA, one strand shown
T10 sequence: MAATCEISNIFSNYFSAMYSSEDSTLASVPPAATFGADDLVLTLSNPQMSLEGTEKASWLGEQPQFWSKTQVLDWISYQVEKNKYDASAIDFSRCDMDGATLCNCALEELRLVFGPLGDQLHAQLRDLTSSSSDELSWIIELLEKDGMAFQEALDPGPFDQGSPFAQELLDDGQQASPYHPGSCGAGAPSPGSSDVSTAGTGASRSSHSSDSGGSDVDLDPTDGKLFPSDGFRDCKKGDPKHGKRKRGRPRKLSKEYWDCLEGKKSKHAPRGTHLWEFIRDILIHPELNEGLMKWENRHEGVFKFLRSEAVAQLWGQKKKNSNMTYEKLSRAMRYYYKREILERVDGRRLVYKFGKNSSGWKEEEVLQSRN
Summary of the method: as §1

CRX = CRX (Homo sapiens, UniProt O43186 1-299); details: protein: recombinant; tags: N-terminal GST; dsDNA, one strand shown
Summary of the method: as §1

ETV1 = ETV1 (Homo sapiens, UniProt P50549 1-477); details: protein: recombinant; tags: N-terminal GST; dsDNA, one strand shown
Summary of the method: as §1

Sequence of CRX (O43186 whole entry): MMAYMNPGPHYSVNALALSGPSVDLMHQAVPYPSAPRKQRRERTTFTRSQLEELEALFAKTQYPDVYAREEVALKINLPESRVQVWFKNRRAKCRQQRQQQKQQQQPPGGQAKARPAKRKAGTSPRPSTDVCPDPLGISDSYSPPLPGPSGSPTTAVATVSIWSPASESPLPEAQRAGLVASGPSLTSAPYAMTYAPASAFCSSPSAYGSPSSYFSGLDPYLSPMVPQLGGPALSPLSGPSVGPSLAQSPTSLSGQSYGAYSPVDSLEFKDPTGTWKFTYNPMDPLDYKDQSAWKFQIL
Sequence of ETV1 (P50549 whole entry): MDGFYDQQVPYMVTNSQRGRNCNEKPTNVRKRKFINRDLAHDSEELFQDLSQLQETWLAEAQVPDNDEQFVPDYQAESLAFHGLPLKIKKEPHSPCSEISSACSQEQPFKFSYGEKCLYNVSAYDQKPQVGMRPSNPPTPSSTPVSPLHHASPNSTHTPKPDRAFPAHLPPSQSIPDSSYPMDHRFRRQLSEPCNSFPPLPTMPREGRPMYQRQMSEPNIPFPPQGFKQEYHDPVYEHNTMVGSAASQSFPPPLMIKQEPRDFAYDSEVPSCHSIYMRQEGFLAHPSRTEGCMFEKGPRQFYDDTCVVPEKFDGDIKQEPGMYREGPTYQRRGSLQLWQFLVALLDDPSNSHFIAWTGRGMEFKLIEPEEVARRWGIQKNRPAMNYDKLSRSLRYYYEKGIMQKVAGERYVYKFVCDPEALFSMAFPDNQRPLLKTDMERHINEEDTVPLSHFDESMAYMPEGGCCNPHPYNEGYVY
Sequence of HSF1 (Q00613 whole entry): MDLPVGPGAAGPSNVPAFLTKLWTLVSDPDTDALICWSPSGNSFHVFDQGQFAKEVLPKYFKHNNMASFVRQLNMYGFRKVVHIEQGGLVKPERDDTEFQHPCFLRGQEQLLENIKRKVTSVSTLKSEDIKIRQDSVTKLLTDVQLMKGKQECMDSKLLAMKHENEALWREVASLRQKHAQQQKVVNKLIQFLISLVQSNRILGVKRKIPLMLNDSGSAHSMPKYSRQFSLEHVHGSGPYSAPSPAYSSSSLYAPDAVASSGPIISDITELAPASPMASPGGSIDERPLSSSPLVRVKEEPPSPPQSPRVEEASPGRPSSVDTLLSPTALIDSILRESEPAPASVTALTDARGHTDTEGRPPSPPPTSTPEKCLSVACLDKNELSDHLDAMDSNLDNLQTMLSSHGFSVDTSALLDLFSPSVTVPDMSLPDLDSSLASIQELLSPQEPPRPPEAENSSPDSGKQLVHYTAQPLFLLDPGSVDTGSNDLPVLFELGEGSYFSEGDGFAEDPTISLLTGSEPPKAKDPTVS
Sequence of ELF1 (P32519 whole entry): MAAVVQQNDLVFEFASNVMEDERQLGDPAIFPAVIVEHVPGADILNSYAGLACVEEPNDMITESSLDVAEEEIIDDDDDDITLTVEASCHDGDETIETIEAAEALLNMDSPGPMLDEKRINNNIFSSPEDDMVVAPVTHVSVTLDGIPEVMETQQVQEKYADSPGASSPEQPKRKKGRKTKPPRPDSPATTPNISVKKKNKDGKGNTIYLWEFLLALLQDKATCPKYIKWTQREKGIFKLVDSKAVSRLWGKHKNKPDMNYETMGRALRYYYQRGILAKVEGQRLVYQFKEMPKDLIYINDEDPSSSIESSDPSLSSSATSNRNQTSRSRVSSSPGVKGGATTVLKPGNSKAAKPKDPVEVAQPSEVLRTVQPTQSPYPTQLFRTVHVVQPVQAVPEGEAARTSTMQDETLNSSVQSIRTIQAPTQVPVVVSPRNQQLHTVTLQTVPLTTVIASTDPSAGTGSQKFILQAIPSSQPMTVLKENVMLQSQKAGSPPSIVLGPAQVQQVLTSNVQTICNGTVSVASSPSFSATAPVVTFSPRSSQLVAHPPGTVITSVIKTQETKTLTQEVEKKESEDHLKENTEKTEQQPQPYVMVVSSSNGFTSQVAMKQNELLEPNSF
Sequence of ETV5 (P41161 whole entry): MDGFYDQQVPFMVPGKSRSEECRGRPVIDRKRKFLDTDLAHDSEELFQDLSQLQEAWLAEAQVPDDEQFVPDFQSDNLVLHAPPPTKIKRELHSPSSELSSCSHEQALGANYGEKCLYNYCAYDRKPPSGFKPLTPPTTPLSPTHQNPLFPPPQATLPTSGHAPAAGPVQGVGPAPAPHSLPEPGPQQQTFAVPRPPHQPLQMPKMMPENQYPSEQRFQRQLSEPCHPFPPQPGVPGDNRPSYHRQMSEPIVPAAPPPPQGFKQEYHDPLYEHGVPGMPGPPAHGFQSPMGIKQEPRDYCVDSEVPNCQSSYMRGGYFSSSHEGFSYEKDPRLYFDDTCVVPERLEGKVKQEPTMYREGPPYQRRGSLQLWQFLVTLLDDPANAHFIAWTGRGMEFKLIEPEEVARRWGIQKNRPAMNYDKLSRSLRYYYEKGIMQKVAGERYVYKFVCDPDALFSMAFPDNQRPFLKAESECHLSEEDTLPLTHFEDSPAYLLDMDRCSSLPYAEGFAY
Sequence of ELF4 (Q99607 whole entry): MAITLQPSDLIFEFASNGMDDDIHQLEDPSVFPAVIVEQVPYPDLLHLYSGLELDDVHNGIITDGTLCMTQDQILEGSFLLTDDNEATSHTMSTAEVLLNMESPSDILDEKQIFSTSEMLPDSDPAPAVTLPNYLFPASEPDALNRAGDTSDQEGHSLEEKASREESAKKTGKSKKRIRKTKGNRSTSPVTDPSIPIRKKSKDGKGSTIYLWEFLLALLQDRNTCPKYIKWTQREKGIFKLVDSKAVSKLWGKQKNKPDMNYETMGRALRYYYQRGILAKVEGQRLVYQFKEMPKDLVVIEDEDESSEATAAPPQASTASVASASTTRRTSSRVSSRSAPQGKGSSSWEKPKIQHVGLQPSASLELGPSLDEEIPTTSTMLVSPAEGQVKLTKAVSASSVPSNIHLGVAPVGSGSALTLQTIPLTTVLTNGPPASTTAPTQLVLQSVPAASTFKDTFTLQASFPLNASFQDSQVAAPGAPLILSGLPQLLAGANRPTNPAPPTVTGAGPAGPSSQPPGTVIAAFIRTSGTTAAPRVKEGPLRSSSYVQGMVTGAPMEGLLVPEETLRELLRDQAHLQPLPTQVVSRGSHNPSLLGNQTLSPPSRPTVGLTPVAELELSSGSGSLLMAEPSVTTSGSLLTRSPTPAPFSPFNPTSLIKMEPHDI
Sequence of SPIB (Q01892 whole entry): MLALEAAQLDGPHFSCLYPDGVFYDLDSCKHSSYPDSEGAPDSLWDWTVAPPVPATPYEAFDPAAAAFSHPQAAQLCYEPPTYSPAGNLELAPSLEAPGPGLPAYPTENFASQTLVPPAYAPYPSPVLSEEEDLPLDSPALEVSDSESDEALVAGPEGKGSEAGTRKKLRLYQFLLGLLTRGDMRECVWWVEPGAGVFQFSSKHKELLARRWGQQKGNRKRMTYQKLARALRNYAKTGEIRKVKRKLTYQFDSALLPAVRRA

With TAGCAT the binding signal (FLI1) was 1.16 fold enrichment (6-mer frequency, TF over GST control), the binding signal (ELK1) was 1.15 fold enrichment (6-mer frequency, TF over GST control) and the binding signal (GABPA) was 1.05 fold enrichment (6-mer frequency, TF over GST control). For the same sequence, the binding signal (ERG) was 1.11 fold enrichment (6-mer frequency, TF over GST control), the binding signal (ELF1) was 1.17 fold enrichment (6-mer frequency, TF over GST control) and the binding signal (EHF) was 1.14 fold enrichment (6-mer frequency, TF over GST control). The binding signal (SPI1) was 1.07 fold enrichment (6-mer frequency, TF over GST control), the binding signal (SPIB) was 1.05 fold enrichment (6-mer frequency, TF over GST control) and the binding signal (ELK3) was 1.13 fold enrichment (6-mer frequency, TF over GST control). For the same sequence, the binding signal (FEV) was 1.13 fold enrichment (6-mer frequency, TF over GST control), the binding signal (ETV5) was 1.09 fold enrichment (6-mer frequency, TF over GST control) and the binding signal (HSF1) was 1.38 fold enrichment (6-mer frequency, TF over GST control). For the same sequence, the binding signal (SPIC) was 1.07 fold enrichment (6-mer frequency, TF over GST control), the binding signal (ELF4) was 1.16 fold enrichment (6-mer frequency, TF over GST control) and the binding signal (ELK4) was 1.16 fold enrichment (6-mer frequency, TF over GST control). The binding signal (ELF3) was 1.15 fold enrichment (6-mer frequency, TF over GST control), the binding signal (CRX) was 1.42 fold enrichment (6-mer frequency, TF over GST control) and the binding signal (ETV1) was 1.17 fold enrichment (6-mer frequency, TF over GST control).
